# Measured values taken from PubChem BioAssay AID1159554 (Broad Institute, 2015).
# Screen size: about 94,000 compounds; about 2,100 (2.2%) were called active. Shown is part of a subset that was picked to be rich in actives. Unmarked numbers belong to inactive results. Rule as the data show it: active = activity change below about -80%; inconclusive = no clear call, values can overlap the other calls; inactive = above that.
# Assay: P. falciparum Dd2 growth inhibitors, primary screen, SYBR Green fluorescence, single dose replicates (AID 1159554)
# Settings: 72 h, at 10 µM, stronger effect = lower value
row,Structure (SMILES),activity change
1,C[C@H](CO)N1C[C@H](C)[C@H](CN(C)S(C)(=O)=O)Oc2c(NC(=O)c3ccc(-c4nccs4)cc3)cccc2C1=O,-3.36%
2,C[C@@H]1CCCCO[C@@H](CN(C)C(=O)Nc2ccccc2)[C@@H](C)CN([C@H](C)CO)C(=O)c2cc(NC(=O)Nc3ccc(F)cc3)ccc2O1,24.9%
3,Cc1nc(N2[C@H](CO)[C@H](c3ccccc3)[C@H]2CNCC2CCC2)sc1C,-89.7% (active)
4,O=C(C1CCCC1)N1[C@H](CO)[C@H]2c3ccccc3N(S(=O)(=O)c3ccccc3)C[C@H]21,-20%
5,CCNC(=O)C[C@@H]1CC[C@@H]2[C@@H](COc3ccc(NC(=O)c4cccc(C(F)(F)F)c4)cc3C(=O)N2C)O1,-22.5%
6,C[C@H](CO)N1C[C@H](C)[C@H](CN(C)Cc2ccc(C(=O)Nc3ccccc3N)cc2)Oc2c(NC(=O)Nc3ccccc3)cccc2C1=O,-80.2% (active)
7,O=C(C1CCCCC1)N1CC2(C1)[C@H](c1ccccc1)[C@@H](CO)N2Cc1cncnc1,32.5%
8,C[C@@H]1CN([C@@H](C)CO)C(=O)c2cccc(NC(=O)c3ccc(-c4nccs4)cc3)c2O[C@@H]1CN(C)Cc1ccncc1,-15.6%
9,C[C@@H]1CN([C@H](C)CO)C(=O)c2c(c3ccccc3n2C)-c2ccccc2CO[C@H]1CN(C)Cc1ccc(F)cc1,-83.8% (active)
10,C[C@@H]1CN([C@@H](C)CO)C(=O)c2cc(NC(=O)Nc3cccc4ccccc34)ccc2O[C@@H](C)CCCCO[C@@H]1CN(C)S(=O)(=O)c1ccc(Cl)cc1,-85.2% (active)
11,O=C(C[C@@H]1CC[C@@H]2[C@H](COC[C@H](O)CN2S(=O)(=O)c2ccccc2F)O1)NCc1ccccc1F,0.606%
12,C[C@@H]1CN([C@H](C)CO)C(=O)c2c(c3ccccc3n2C)-c2ccccc2CO[C@@H]1CN(C)Cc1ccc(F)cc1,-64.4%
13,N#C[C@@H]1[C@H](c2ccccc2C2=CCCCC2)[C@@H](CO)N1S(=O)(=O)c1cccc(F)c1,-43.9%
14,CC(C)NC(=O)N[C@H]1C=C[C@H](CC(=O)NCCN2CCCC2)O[C@@H]1CO,9.57%
15,CCCNC(=O)N1CC2(CCN(C(=O)C3CC3)CC2)c2c([nH]c3cc(OC)ccc23)[C@H]1CO,-26.2%
16,CC(C)NC(=O)Nc1ccc2c(c1)C(=O)N([C@@H](C)CO)C[C@@H](C)[C@@H](CN(C)C(=O)Nc1ccc(C(F)(F)F)cc1)OCCCC[C@H](C)O2,-63.3%
17,CCCN(C)C[C@H]1OCCCC[C@H](C)Oc2ccc(NS(=O)(=O)c3ccc(C)cc3)cc2C(=O)N([C@@H](C)CO)C[C@H]1C,-65.3%
18,CC(C)NC(=O)Nc1ccc2c(c1)C(=O)N([C@H](C)CO)C[C@H](C)[C@@H](CN(C)CC1CCCCC1)OCCCC[C@@H](C)O2,-13.3%
19,C[C@@H]1CN([C@@H](C)CO)C(=O)c2cccc(NC(=O)CCCCCC(=O)Nc3ccccc3N)c2O[C@H]1CN(C)C(=O)Nc1ccccc1,-53.7%
20,O=C(C[C@@H]1CC[C@@H]2[C@H](COC[C@@H](O)CN2C(=O)c2ccccc2F)O1)N1CCOCC1,11.8%
21,CO[C@H](CN(C)C(=O)c1cnccn1)[C@@H](C)CN([C@@H](C)CO)S(=O)(=O)c1ccc(C)cc1,25.3%
22,C[C@H](CO)N1C[C@H](C)[C@H](CN(C)Cc2ccc(Oc3ccccc3)cc2)Oc2c(NC(=O)CCCCCC(=O)Nc3ccccc3N)cccc2C1=O,-92.5% (active)

row,Structure (SMILES),activity change
1,Cc1ccc(S(=O)(=O)Nc2ccc3c(c2)C(=O)N([C@H](C)CO)C[C@H](C)[C@H](CN(C)C(=O)Nc2ccc4c(c2)OCO4)OCCCC[C@@H](C)O3)cc1,4.19%
2,COc1cccc(S(=O)(=O)N[C@H]2C=C[C@@H](CC(=O)NCc3ccccc3)O[C@@H]2CO)c1,18.4%
3,C[C@@H]1CN([C@@H](C)CO)S(=O)(=O)c2ccc(C#Cc3ccc(F)cc3)cc2O[C@H]1CN(C)S(C)(=O)=O,-67.9%
4,COc1ccc2c3c([nH]c2c1)[C@@H](CO)N(Cc1ccncc1)CC31CN(C(=O)CN(C)C)C1,-8.59%
5,CCc1sc(N2[C@@H](C#N)[C@@H](c3ccccc3-c3ccccc3)[C@@H]2CO)nc1C,-83.4% (active)
6,C[C@@H]1CCCCO[C@H](CN(C)S(=O)(=O)c2cccs2)[C@@H](C)CN([C@@H](C)CO)C(=O)c2cc(NC(=O)NC3CCCCC3)ccc2O1,-76%
7,CC(C)(C)[S@](=O)N1Cc2cc(C(=O)N3CCCCC3)nc(-c3cccc(Br)c3)c2[C@@H]1CCO,-2.81%
8,CC(C)C#Cc1ccc2c(c1)O[C@@H](CN(C)C(=O)C1CC1)[C@H](C)CN([C@H](C)CO)S2(=O)=O,-27.6%
9,Cc1noc(C)c1S(=O)(=O)Nc1ccc2c(c1)C(=O)N([C@@H](C)CO)C[C@@H](C)[C@@H](CN(C)S(=O)(=O)c1ccccc1)OCCCC[C@H](C)O2,-22.9%
10,CC(C)NC(=O)Nc1ccc2c(c1)CC(=O)N([C@@H](C)CO)C[C@@H](C)[C@H](CN(C)CC1CC1)O2,1.75%
11,CN1c2ccc(C#Cc3ccccc3F)cc2[C@@H]2[C@@H](CCN2C(=O)Cc2cccnc2)[C@H]1CO,-26.2%
12,CCCN1C[C@H](C)[C@@H](OC)CN(C)C(=O)c2ccc(NC(=O)c3cnccn3)cc2OC[C@H]1C,13.8%
13,O=C(NCCN1CCCC1)[C@@H]1N[C@@H]2c3ccc(-c4ccccc4)c(=O)n3C[C@@H]2[C@H]1CO,-12.1%
14,O=C(Nc1cc(F)ccc1F)N1CC(=O)N2[C@H](CO)[C@@H](c3ccc(-c4cccnc4)cc3)[C@@H]2C1,-15.2%
15,CCCN(C)C[C@H]1Oc2cc(C#CCC(C)C)ccc2S(=O)(=O)N([C@H](C)CO)C[C@H]1C,-26.1%
16,CC(=O)N(C)C[C@H]1Oc2cc(C#Cc3ccccc3F)ccc2S(=O)(=O)N([C@H](C)CO)C[C@@H]1C,-24.1%
17,C[C@H]1CCCCO[C@@H](CN(C)Cc2ccc(C(F)(F)F)cc2)[C@@H](C)CN([C@@H](C)CO)C(=O)c2cc(NC(=O)Nc3ccccc3)ccc2O1,-74.7%
18,CCC(=O)N1C[C@H](C)[C@H](OC)CN(C)C(=O)c2ccc(NC(=O)Nc3cccc(F)c3)cc2OC[C@@H]1C,-41.8%
19,C[C@H](CO)N1C[C@H](C)[C@@H](CN(C)CC2CCCCC2)Oc2ccc(NS(=O)(=O)c3cccs3)cc2CC1=O,-7.92%
20,C[C@H]1CN([C@@H](C)CO)C(=O)c2c(c3ccccc3n2C)-c2ccccc2CO[C@H]1CN(C)S(=O)(=O)c1ccc(C#N)cc1,-85.2% (active)
21,Cc1noc(C)c1NC(=O)N(C)C[C@@H]1Oc2c(NC(=O)CCCCCC(=O)Nc3ccccc3N)cccc2C(=O)N([C@H](C)CO)C[C@@H]1C,20.3%
22,CC(C)(C)[S@](=O)N1Cc2cc(C(=O)N[C@@H]3CCN(Cc4ccccc4)C3)nc(-c3cccc(-c4ccncc4)c3)c2[C@@H]1CCO,-81.2% (active)

row,Structure (SMILES),activity change
1,COc1ccccc1NC(=O)N1C[C@H]2[C@@H](c3ccccc31)[C@@H](CO)N2C(=O)C1CCCC1,-11.4%
2,COc1ccc2c3c(n(C)c2c1)[C@H](CO)N(CC1CCCCC1)CC31CCN(Cc2nccs2)CC1,-91% (active)
3,Cc1ccccc1S(=O)(=O)N1[C@@H](C#N)[C@H](c2ccccc2)[C@@H]1CO,20.4%
4,C[C@H]1CCCCO[C@@H](CN(C)C(=O)C2CCCCC2)[C@@H](C)CN([C@@H](C)CO)C(=O)c2cc(NS(=O)(=O)c3cccs3)ccc2O1,-83.8% (active)
5,C[C@H]1CN([C@@H](C)CO)C(=O)c2ccccc2-c2ccccc2CO[C@H]1CN(C)C(=O)Nc1ccc(-c2ccccc2)cc1,-74.8%
6,COc1ccc2c3c([nH]c2c1)[C@H](CO)N(Cc1cccc(F)c1)CC31CCN(CC2CC2)CC1,-83.2% (active)
7,Cc1ccc(S(=O)(=O)Nc2ccc3c(c2)C(=O)N([C@H](C)CO)C[C@H](C)[C@H](CN(C)Cc2ccc(C(=O)Nc4ccccc4N)cc2)OCCCC[C@@H](C)O3)cc1,-83.6% (active)
8,COc1ccc2c3c(n(C)c2c1)[C@@H](CO)N(C(=O)Nc1cccc(F)c1)CC31CCN(Cc2nccs2)CC1,-73.5%
9,COc1ccc2c3c([nH]c2c1)[C@H](CO)N(C(=O)Nc1ccc(F)cc1)CC31CCN(C(=O)Nc2c(C)noc2C)CC1,-35.3%
10,O=C(C[C@@H]1C=C[C@H](NC(=O)Nc2ccccc2F)[C@@H](CO)O1)NCc1ccccc1,-0.106%
11,CN(C)CC#Cc1ccc([C@@H]2[C@H](CO)N3CCCCN(C(=O)NC4CCCC4)C[C@@H]23)cc1,2.92%
12,C[C@@H]1CN([C@H](C)CO)C(=O)c2cccc(NC(=O)c3cnccn3)c2O[C@@H]1CN(C)Cc1ccc(C(=O)Nc2ccccc2N)cc1,-88.3% (active)
13,COc1ccccc1S(=O)(=O)N[C@@H]1CC[C@@H](CCNC(=O)C2CCCCC2)O[C@@H]1CO,-1.07%
14,C[C@H]1CCCCO[C@H](CN(C)S(=O)(=O)c2ccc(F)cc2)[C@@H](C)CN([C@@H](C)CO)C(=O)c2cc(NS(=O)(=O)c3cn(C)cn3)ccc2O1,9.89%
15,COc1ccc(S(=O)(=O)N2CCCCN3[C@H](CO)[C@@H](c4ccc(C#CC(C)C)cc4)[C@H]3C2)cc1,-38.8%
16,N#C[C@@H]1[C@H](c2ccccc2-c2ccc(F)cc2)[C@@H](CO)N1c1ncc(-c2ccccc2)s1,27.4%
17,CO[C@@H]1CN(C)C(=O)c2cc(NC(=O)Nc3cc(F)ccc3F)ccc2OC[C@@H](C)N(C)C[C@H]1C,-36.8%
18,CC(C)CC#Cc1ccc2c(c1)O[C@@H](CN(C)C(=O)c1ccccc1F)[C@H](C)CN([C@H](C)CO)S2(=O)=O,-71.3%
19,C[C@H](CO)N1C[C@H](C)[C@@H](CN(C)C(=O)C2CC2)Oc2cc(C#CC3CC3)ccc2S1(=O)=O,-9.49%
20,C[C@@H]1CN([C@@H](C)CO)C(=O)Cc2cc(NC(=O)CCCN(C)C)ccc2O[C@@H]1CN(C)Cc1ccc(-c2ccccc2)cc1,-71.2%
21,COCC#Cc1ccc([C@@H]2[C@@H](CO)N3C(=O)CN(C(=O)C4CCCC4)C[C@@H]23)cc1,-28.5%
22,C[C@@H]1CN([C@@H](C)CO)C(=O)c2cccc(NC(=O)c3cnccn3)c2O[C@H]1CN(C)Cc1ccc(C(=O)O)cc1,-5.79%
